In PubChem BioAssay:
The source made the active and inactive calls.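 Rule for the calls, unless noted: active = inhibition at or above 50% at 10 µM; inactive = inhibition below 50%.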

Columns and labels:
[1] = inhibitors of TNFa-induced NFkB p65 translocation, primary screen, imaging, HUVEC, MLSMR starter and 10KST1 sets (AID 438;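 active = inhibition above 20% together with a positive visual image hit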;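 note: compound added about 3h40 before a 20 min TNFalpha stimulation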;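 for inhibition: signal is the nuclear over cytoplasmic p65 intensity ratio per well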); settings: HUVEC TNFa-induced p65 nuclear translocation; cell count: measured here: nuclei count (cytotoxicity indicator), at 2.08 µM; inhibition: at 2 µM, stronger effect = higher value, 0% TNFa-plus-vehicle, 100% no-TNFa wells
[2] = reduction of polyQ htt aggregates in cells – imaging, exon1htt(103Q)mCFP cells, high-content imaging, primary screen (AID 483;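 active = visual image review flags a hit and inhibition of aggregation exceeds 20%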;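 note: compound exposure lasted 3 days before fixation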;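 for nuclei count: percent of the per-plate median nuclei count of sample wells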); settings: exon1htt(103Q)mCFP cell line, aggregate imaging, at 2 µM; inhibition of aggregation: stronger effect = higher value; nuclei count: measured here: cell count, toxicity
[3] = endothelial E-selectin expression blockers – imaging, HUVEC, immunofluorescence, MLSMR starter and 10KST1 sets, primary screen (AID 487;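 active = visually confirmed hit in the image check and inhibition above 20%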;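 for inhibition: signal is fraction of cell area covered by stained E-selectin grains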;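 for nuclei count: 100% = median nuclei count of all wells on the same plate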); settings: HUVEC TNFalpha-induced E-selectin immunofluorescence imaging, at 2 µM; inhibition: stronger effect = higher value; nuclei count: measured here: cell number, toxicity
[4] = biological target: Voltage-gated potassium channel subunit beta-2 (Rattus norvegicus) (UniProt P62483); test: inhibitors of rat Kvbeta2 reductase activity – biochemical, NADPH fluorescence, primary screen (AID 622;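 active = fluorescence slope higher than the sample average by over 3 SD, cut at about -0.22 in these data, passing the limit was not always enough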;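 note: slope of raw intensity against log time taken from 70 to 1610 s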); settings: recombinant KvBeta, 4-cyanobenzaldehyde reduction, at 10 µM, stronger effect = higher value
[5] = biological target: Voltage-gated potassium channel subunit beta-2 (Rattus norvegicus) (UniProt P62483); test: enhancers of rat Kvbeta2 NADPH turnover – biochemical, NADPH fluorescence, primary screen (AID 623;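 active = NADPH fluorescence slope more negative than the mean of all samples by about 3 SD, 99.7% confidence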;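 note: fluorescence intensity change per second fitted from 20 to 320 s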); settings: Recombinant KvBeta, NADPH fluorescence decrease slope, 10 min; at 10 µM; stronger effect = lower value
[6] = biological target: Alpha-2C adrenergic receptor (Homo sapiens) (UniProt P18825); test: compounds altering alpha2C-coupled GIRK flux – cell-based, HEK293 alpha2C/GIRK1/2, thallium flux, primary screen (AID 624;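 active = fluorescence slope after compound addition differing from the mean of all screened samples at 99.7% confidence, in either direction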;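 note: slope of fluorescence ratio to pre-addition baseline per second over 15 to 24 s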); settings: thallium flux BTC fluorescence, at 10 µM, actives lie on both sides
[7] = blockers of RIG-like receptor reporter activation – cell-based, Sendai virus stimulus, luciferase, 10K MLSCN set, TLR/RLR signaling modifier project, primary screen (AID 602276); settings: HEK293 RL24 IRF3 luciferase reporter, at 10 µM, stronger effect = higher value;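 note: firefly luciferase from ISG56 promoter only with Renilla not read in this screen; 0% = Sendai virus plus DMSO and 100% = medium plus DMSO without virus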
[8] = TLR3 IRF3 reporter activation blockers – cell-based, poly I:C stimulus, luciferase, 10K MLSCN set, primary screen (AID 602277;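 active = inhibition of the reporter signal at or above 50%; inactive = inhibition below 50%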); settings: HEK293-TLR3 RL24 IRF3 luciferase reporter, at 10 µM, stronger effect = higher value

Voltage-gated potassium channel subunit beta-2 (Rattus norvegicus), sequence (P62483 whole entry, looked up): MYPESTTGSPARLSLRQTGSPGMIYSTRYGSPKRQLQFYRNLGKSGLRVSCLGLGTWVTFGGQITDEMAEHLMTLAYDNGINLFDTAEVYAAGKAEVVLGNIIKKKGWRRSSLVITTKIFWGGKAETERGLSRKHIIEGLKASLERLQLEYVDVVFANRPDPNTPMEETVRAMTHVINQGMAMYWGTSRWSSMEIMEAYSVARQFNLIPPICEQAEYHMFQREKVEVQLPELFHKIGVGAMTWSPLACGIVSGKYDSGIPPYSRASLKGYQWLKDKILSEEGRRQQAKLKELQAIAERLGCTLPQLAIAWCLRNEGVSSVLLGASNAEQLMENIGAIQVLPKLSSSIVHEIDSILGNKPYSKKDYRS
Alpha-2C adrenergic receptor (Homo sapiens), sequence (P18825 whole entry, looked up): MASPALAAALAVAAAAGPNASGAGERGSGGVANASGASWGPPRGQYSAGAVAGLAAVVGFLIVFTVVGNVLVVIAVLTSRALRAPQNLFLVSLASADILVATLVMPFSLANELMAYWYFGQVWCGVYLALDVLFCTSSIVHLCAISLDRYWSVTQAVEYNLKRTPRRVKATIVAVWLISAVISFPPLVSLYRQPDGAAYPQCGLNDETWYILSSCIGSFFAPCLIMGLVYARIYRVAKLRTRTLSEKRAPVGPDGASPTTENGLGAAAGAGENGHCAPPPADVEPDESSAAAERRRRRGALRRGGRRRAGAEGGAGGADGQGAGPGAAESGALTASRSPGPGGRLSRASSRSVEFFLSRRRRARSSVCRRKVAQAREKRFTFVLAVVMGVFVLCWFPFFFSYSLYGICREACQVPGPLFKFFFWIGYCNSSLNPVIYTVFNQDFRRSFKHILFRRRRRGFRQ

| Compound | cell count [1] | inhibition [1] | inhibition of aggregation [2] | nuclei count [2] [%] | inhibition [3] | nuclei count [3] [%] | fluorescence slope [4] | NADPH fluorescence slope [5] | slope [6] | inhibition [7] | inhibition [8] |
| --- | --- | --- | --- | --- | --- | --- | --- | --- | --- | --- | --- |
| COc1cc(C(=O)N2CCN(c3cc(Cl)ccc3Cl)CC2)cc(OC)c1OC | 630 | -6.1% (inactive) | 1% (inactive) | 34.1 | -62.3% (inactive) | 98.9 | -0.425 (inactive) | -7.3e-05 (inactive) | 0.00499 (inactive) | 12% (inactive) | 78.9% (active) |
| CCOC(=O)Cc1ccc(NS(=O)(=O)c2ccc(SC)cc2)cc1 | 326 | -7.2% (inactive) | -3.4% (inactive) | 97.6 | -95.5% (inactive) | 109 | -0.494 (inactive) | -6.8e-05 (inactive) | 0.00542 (inactive) | -2.4% (inactive) | 9.62% (inactive) |
| COc1ccc(S(=O)(=O)Nc2ccc(F)c(F)c2)cc1Cl | 723 | 8.5% (inactive) | 5.1% (inactive) | 102 | -8.3% (inactive) | 98.5 | -0.496 (inactive) | -1.9e-05 (inactive) | 0.0057 (inactive) | 8.01% (inactive) | 31.5% (inactive) |
| CCOC(=O)N1CCC(NC(=O)c2cc3c(=O)n(C)c4ccccc4c3n2C)CC1 | 701 | -2.8% (inactive) | 4.2% (inactive) | 140 | -50.1% (inactive) | 112 | -0.416 (inactive) | -6.5e-05 (inactive) | 0.00503 (inactive) | 4.95% (inactive) | 28.7% (inactive) |
| Cc1cc(Oc2ccc(Cl)cc2)nc(-c2ccccc2O)n1 | 612 | 11.3% (inactive) | 4.5% (inactive) | 73.2 | -13.1% (inactive) | 101 | -0.517 (inactive) | 3.7e-05 (inactive) | 0.00665 (inactive) | 3.04% (inactive) | -8.94% (inactive) |
| C=CCSc1n[nH]c(-c2ccc(OC)cc2)n1 | 244 | 17.3% (inactive) | -8.3% (inactive) | 89.5 | -73.2% (inactive) | 103 | -0.417 (inactive) | -9.3e-05 (inactive) | 0.00611 (inactive) | -90.7% (inactive) | -168% (inactive) |
| O=c1oc2ccccc2c2nccnc12 | 410 | 2.1% (inactive) | 2.2% (inactive) | 104 | -5.2% (inactive) | 107 | -0.456 (inactive) | -3.3e-05 (inactive) | 0.00253 (inactive) | 5.7% (inactive) | 27.5% (inactive) |
| COCCNC(=O)CCc1nc(-c2ccccc2)no1 | 294 | -5% (inactive) | -9.3% (inactive) | 103 | -98.3% (inactive) | 123 | -0.504 (inactive) | 2.6e-05 (inactive) | 0.00646 (inactive) | 18.6% (inactive) | 16.3% (inactive) |
| COC(=O)C1=C(C)C(c2cccs2)NC(=O)N1C (configuration not stated) | 464 | 4.4% (inactive) | -0.4% (inactive) | 102 | – | 137 | -0.618 (inactive) | -2.3e-05 (inactive) | 0.0046 (inactive) | 15.4% (inactive) | 17.5% (inactive) |
| COc1ccccc1S(=O)(=O)Cc1ccc(C(=O)N2CCN(c3ccc(C)cc3)C(C)C2)o1 (configuration not stated) | 566 | 6.1% (inactive) | -8.4% (inactive) | 117 | -2.9% (inactive) | 91.7 | -0.527 (inactive) | -2.9e-05 (inactive) | 0.00593 (inactive) | 16.6% (inactive) | 22.5% (inactive) |
| CCc1nc(SCc2cc(Cl)ccc2OC)n[nH]1 | 661 | 8.7% (inactive) | -8.3% (inactive) | 95.5 | -47.4% (inactive) | 103 | -0.36 (inactive) | -6.3e-05 (inactive) | 0.00554 (inactive) | -11.3% (inactive) | -22.3% (inactive) |
| CN(Cc1ccccc1)C(=O)c1ccc2c(c1)OCO2 | 414 | 10.6% (inactive) | -8.8% (inactive) | 108 | – | 156 | -0.595 (inactive) | -2e-05 (inactive) | 0.0038 (inactive) | 2.22% (inactive) | -20.3% (inactive) |
| O=C(C1CCC(CNc2c(N3CCCCC3)c(=O)c2=O)CC1)N1CCc2ccccc2C1 (configuration not stated) | 557 | 8.9% (inactive) | -6.5% (inactive) | 95.1 | 44% (inactive) | 97.9 | -0.51 (inactive) | -1.9e-05 (inactive) | 0.00576 (inactive) | 8.75% (inactive) | 33.5% (inactive) |
| CC1CCN(Cc2ccc(NC(=O)C3CCN(c4nnc(-n5cccc5)s4)CC3)cc2)CC1 | 720 | -3% (inactive) | 13.7% (inactive) | 50.5 | 44.3% (inactive) | 97.9 | -0.409 (inactive) | -5.4e-05 (inactive) | 0.0059 (inactive) | 10.3% (inactive) | 44% (inactive) |
| COc1nc(NCCc2ccc(OC)c(OC)c2)nc(NC(C)(C)CO)n1 | 336 | -1.4% (inactive) | 13.7% (inactive) | 97.3 | -7% (inactive) | 108 | -0.496 (inactive) | -1.3e-06 (inactive) | 0.00642 (inactive) | 15.5% (inactive) | 11.8% (inactive) |
| Cc1ccc2c(CC(=O)OCc3csc(C)n3)coc2c1 | 367 | 0.2% (inactive) | 7.3% (inactive) | 92.6 | – | 106 | -0.44 (inactive) | 2.3e-05 (inactive) | 0.00641 (inactive) | 6.62% (inactive) | 30% (inactive) |
| CCS(=O)(=O)c1nc2ccccc2n1Cc1ccccc1Cl | 689 | -1.1% (inactive) | -10.2% (inactive) | 115 | -31.4% (inactive) | 109 | -0.542 (inactive) | -5.8e-06 (inactive) | 0.0072 (inactive) | -0.827% (inactive) | 18.9% (inactive) |
| CCC1CCc2c(sc3ncnc(N4CCOCC4)c23)C1 (configuration not stated) | 588 | -4.4% (inactive) | -3.1% (inactive) | 25.7 | -4% (inactive) | 114 | -0.469 (inactive) | -4.6e-05 (inactive) | 0.00589 (inactive) | -6.27% (inactive) | 13.8% (inactive) |
| Cc1cccc(NS(=O)(=O)c2cc(C(=O)OCC(=O)Nc3cc(C)on3)ccc2C)c1 | 427 | 7.9% (inactive) | 3.7% (inactive) | 99.6 | – | 125 | -0.498 (inactive) | -3.2e-05 (inactive) | 0.00536 (inactive) | 25.1% (inactive) | 2.98% (inactive) |
| Cc1cc(C)n(-c2ccc(C(=O)Oc3ccc4c(c3)OCO4)cc2)n1 | 440 | 3.3% (inactive) | 17.6% (inactive) | 100 | – | 148 | -0.468 (inactive) | -2.1e-05 (inactive) | 0.00555 (inactive) | 7.51% (inactive) | 1.41% (inactive) |
| COc1cc(C(=O)Nc2ccc(-n3cnnn3)c(C)c2)cc(OC)c1OC | 302 | 5.8% (inactive) | 11.6% (inactive) | 90 | -94.5% (inactive) | 149 | -0.617 (inactive) | 3e-06 (inactive) | 0.00564 (inactive) | -0.467% (inactive) | 20.8% (inactive) |
| Cc1cccc(-n2ncc3c(NCCCO)ncnc32)c1 | 840 | 2.3% (inactive) | -32% (inactive) | 101 | -2.8% (inactive) | 107 | -0.582 (inactive) | -1.5e-05 (inactive) | 0.00564 (inactive) | -58.8% (inactive) | -193% (inactive) |
| Clc1cccc(Nc2c3c(nc4ncnn24)CCC3)c1 | 416 | 6% (inactive) | -33.4% (inactive) | 36 | – | 145 | -0.63 (inactive) | -2.2e-07 (inactive) | 0.00604 (inactive) | 14.9% (inactive) | 30.2% (inactive) |
